Laboratory results reported in the supplement of paper PMC8253809.

These molecules were tested on DIPGX9 (diffuse intrinsic pontine glioma line) (assay: growth inhibition (% activity, log2 RLU normalised to DMSO / staurosporine); higher = more growth inhibition). Details: 33 µM.
Method in brief: (§1)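 Approved drugs were tested in triplicate at a single final concentration of about 33 μM for 7 days at 37 °C, 5% CO2, on pHGG cell lines and H9-derived neural stem cells. Readout was CellTiter-Glo luminescence, log2-transformed and scaled per plate to % activity between solvent and positive control wells. The median over replicates gives the growth-inhibition value.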

| Compound | growth inhibition [%] |
| --- | --- |
| O=c1c(-c2ccc(O)cc2)coc2cc(O)ccc12 | -0.874 |
| Oc1ncnc2[nH]ncc12 | -2.61 |
| Oc1ccc(/C=C/c2cc(O)cc(O)c2)cc1 | 1.48 |
| CCCCCCCCCCCCCCCC[N+](C)(C)C | 22.2 |
| COc1cc(C(=O)NC2CCCNC2)cc(OC)c1OC (stereo not given) | 0.203 |
| O=C(O[C@H]1CN2CCC1CC2)N1CCc2ccccc2[C@@H]1c1ccccc1 | -0.425 |
| Cc1nc2n(c(=O)c1CCN1CCC(c3noc4cc(F)ccc34)CC1)CCCC2O (stereo not given) | 0.251 |
| COc1cc2c(cc1Cc1cccc(Cl)c1F)c(=O)c(C(=O)O)cn2[C@H](CO)C(C)C | 3.93 |
| CC1=C(C(=O)O)N2C(=O)[C@@H](NC(=O)[C@H](N)c3ccccc3)[C@H]2SC1 | -1.35 |
| COc1ccc(-c2ccc3cc(C(=O)O)ccc3c2)cc1C12CC3CC(CC(C3)C1)C2 | 2.82 |
| COCCCOc1cc(C[C@@H](C[C@H](N)[C@@H](O)C[C@H](C(=O)NCC(C)(C)C(N)=O)C(C)C)C(C)C)ccc1OC | 6.01 |
| C=C1CCC(O)CC1=CC=C1CCCC2(C)C1CCC2C(C)CCCC(C)(C)O (stereo not given) | -0.221 |
| COc1cc2c(cc1O)CC[C@@H]1[C@@H]2CC[C@]2(C)[C@@H](O)CC[C@@H]12 | 16.5 |
| [O-]n1ccccc1=S.[O-]n1ccccc1=S.[Zn+2] | 56.4 |
| Nc1ccc(S(=O)(=O)Nc2nccs2)cc1 | -0.733 |
| CCC1=C(C)CN(C(=O)NCCc2ccc(S(=O)(=O)NC(=O)N[C@H]3CC[C@H](C)CC3)cc2)C1=O | 1.61 |
| CS(=O)(=O)c1ccc([C@@H](O)[C@@H](CF)NC(=O)C(Cl)Cl)cc1 | 2.53 |
| COC(=O)C1=C(C)NC(C)=C(C(=O)OC)C1c1ccccc1[N+](=O)[O-] | 3.5 |
| CC(C)Cn1cnc2c(N)nc3ccccc3c21 | 0.567 |
| CCOc1ccc2ccccc2c1C(=O)N[C@@H]1C(=O)N2[C@@H]1SC(C)(C)[C@@H]2C(=O)O | -1.14 |

| Compound | growth inhibition [%] |
| --- | --- |
| Cc1onc(-c2ccccc2Cl)c1C(=O)N[C@@H]1C(=O)N2[C@@H]1SC(C)(C)[C@@H]2C(=O)O | -1.05 |
| O=C[C@H](O)[C@@H](O)[C@H](O)CO | 1.55 |
| CO/N=C(\C(=O)N[C@@H]1C(=O)N2C(C(=O)O)=C(Cn3ccc(=N)n3CCO)CS[C@H]12)c1csc(N)n1 | 0.497 |
| CC(=O)Oc1cc2c(s1)CCN(C(C(=O)C1CC1)c1ccccc1F)C2 (stereo not given) | -0.813 |
| CC(C)n1c(/C=C/[C@@H](O)C[C@@H](O)CC(=O)O)c(-c2ccc(F)cc2)c2ccccc21 | 6.39 |
| C[C@@H]1CC(=O)NN=C1c1ccc(NN=C(C#N)C#N)cc1 | 4.28 |
| CCCCC1=NC2(CCCC2)C(=O)N1Cc1ccc(-c2ccccc2-c2nnn[nH]2)cc1 | 1.47 |
| C[C@@H](O[C@H]1OCCN(Cc2n[nH]c(=O)[nH]2)[C@H]1c1ccc(F)cc1)c1cc(C(F)(F)F)cc(C(F)(F)F)c1 | 4.43 |
| COC(=O)C1=C(C)NC(C)=C(C(=O)OCC(C)C)C1c1ccccc1[N+](=O)[O-] (stereo not given) | 2.65 |
| CC#CCn1c(N2CCC[C@@H](N)C2)nc2c1c(=O)n(Cc1nc(C)c3ccccc3n1)c(=O)n2C | -0.000837 |
| CC(C)(O/N=C(\C(=O)N[C@@H]1C(=O)N2C(C(=O)[O-])=C(C[n+]3ccccc3)CS[C@H]12)c1csc(N)n1)C(=O)O | 0.416 |
| CCC(=O)O[C@@H](O[P@](=O)(CCCCc1ccccc1)CC(=O)N1C[C@H](C2CCCCC2)C[C@H]1C(=O)O)C(C)C | 1.15 |
| O=C(O)c1cn(C2CC2)c2cc(N3CCNCC3)c(F)cc2c1=O | -1.26 |
| N[C@H](C(=O)O)[C@H](O)c1ccc(O)c(O)c1 | -0.989 |
| COCCCC/C(=N\OCCN)c1ccc(C(F)(F)F)cc1 | 3.17 |
| O=C1c2cccc3c2[C@H](CCC3)CN1[C@@H]1CN2CCC1CC2 | 0.719 |
| CC(C)(C)C(=O)OCOP(=O)(COCCn1cnc2c(N)ncnc21)OCOC(=O)C(C)(C)C | 19.5 |
| CCOC(=O)C1=C(C)NC(C)=C(C(=O)OCC)C1c1ccccc1/C=C/C(=O)OC(C)(C)C | 4.68 |
| Cc1ncc(C[n+]2csc(CCO)c2C)c(N)n1 | 0.746 |
| CN1c2cc(O)c(N=NC(N)=O)cc2CC1S(=O)(=O)O (stereo not given) | -0.808 |

These molecules were tested on HGGX39 (paediatric high-grade glioma line) in the same assay as above. Details: 33 µM.
Method in brief: as §1

| Compound | growth inhibition [%] |
| --- | --- |
| O=c1c(-c2ccc(O)cc2)coc2cc(O)ccc12 | 1.36 |
| Oc1ncnc2[nH]ncc12 | -3.77 |
| Oc1ccc(/C=C/c2cc(O)cc(O)c2)cc1 | 1.37 |
| CCCCCCCCCCCCCCCC[N+](C)(C)C | 48.6 |
| COc1cc(C(=O)NC2CCCNC2)cc(OC)c1OC (stereo not given) | 2.37 |
| O=C(O[C@H]1CN2CCC1CC2)N1CCc2ccccc2[C@@H]1c1ccccc1 | 1.75 |
| Cc1nc2n(c(=O)c1CCN1CCC(c3noc4cc(F)ccc34)CC1)CCCC2O (stereo not given) | 1.52 |
| COc1cc2c(cc1Cc1cccc(Cl)c1F)c(=O)c(C(=O)O)cn2[C@H](CO)C(C)C | 4.45 |
| CC1=C(C(=O)O)N2C(=O)[C@@H](NC(=O)[C@H](N)c3ccccc3)[C@H]2SC1 | 3.87 |
| COc1ccc(-c2ccc3cc(C(=O)O)ccc3c2)cc1C12CC3CC(CC(C3)C1)C2 | 2.84 |
| COCCCOc1cc(C[C@@H](C[C@H](N)[C@@H](O)C[C@H](C(=O)NCC(C)(C)C(N)=O)C(C)C)C(C)C)ccc1OC | 3.87 |
| C=C1CCC(O)CC1=CC=C1CCCC2(C)C1CCC2C(C)CCCC(C)(C)O (stereo not given) | 3.14 |
| COc1cc2c(cc1O)CC[C@@H]1[C@@H]2CC[C@]2(C)[C@@H](O)CC[C@@H]12 | 13.2 |
| [O-]n1ccccc1=S.[O-]n1ccccc1=S.[Zn+2] | 20.2 |
| Nc1ccc(S(=O)(=O)Nc2nccs2)cc1 | -2.1 |
| CCC1=C(C)CN(C(=O)NCCc2ccc(S(=O)(=O)NC(=O)N[C@H]3CC[C@H](C)CC3)cc2)C1=O | -0.27 |
| CS(=O)(=O)c1ccc([C@@H](O)[C@@H](CF)NC(=O)C(Cl)Cl)cc1 | 12.9 |
| COC(=O)C1=C(C)NC(C)=C(C(=O)OC)C1c1ccccc1[N+](=O)[O-] | -0.258 |
| CC(C)Cn1cnc2c(N)nc3ccccc3c21 | 1.26 |
| CCOc1ccc2ccccc2c1C(=O)N[C@@H]1C(=O)N2[C@@H]1SC(C)(C)[C@@H]2C(=O)O | -0.856 |

| Compound | growth inhibition [%] |
| --- | --- |
| Cc1onc(-c2ccccc2Cl)c1C(=O)N[C@@H]1C(=O)N2[C@@H]1SC(C)(C)[C@@H]2C(=O)O | -0.725 |
| O=C[C@H](O)[C@@H](O)[C@H](O)CO | 1.07 |
| CO/N=C(\C(=O)N[C@@H]1C(=O)N2C(C(=O)O)=C(Cn3ccc(=N)n3CCO)CS[C@H]12)c1csc(N)n1 | -0.232 |
| CC(=O)Oc1cc2c(s1)CCN(C(C(=O)C1CC1)c1ccccc1F)C2 (stereo not given) | 0.291 |
| CC(C)n1c(/C=C/[C@@H](O)C[C@@H](O)CC(=O)O)c(-c2ccc(F)cc2)c2ccccc21 | 18.7 |
| C[C@@H]1CC(=O)NN=C1c1ccc(NN=C(C#N)C#N)cc1 | 4.26 |
| CCCCC1=NC2(CCCC2)C(=O)N1Cc1ccc(-c2ccccc2-c2nnn[nH]2)cc1 | 3.35 |
| C[C@@H](O[C@H]1OCCN(Cc2n[nH]c(=O)[nH]2)[C@H]1c1ccc(F)cc1)c1cc(C(F)(F)F)cc(C(F)(F)F)c1 | 12.5 |
| COC(=O)C1=C(C)NC(C)=C(C(=O)OCC(C)C)C1c1ccccc1[N+](=O)[O-] (stereo not given) | 5 |
| CC#CCn1c(N2CCC[C@@H](N)C2)nc2c1c(=O)n(Cc1nc(C)c3ccccc3n1)c(=O)n2C | 0.6 |
| CC(C)(O/N=C(\C(=O)N[C@@H]1C(=O)N2C(C(=O)[O-])=C(C[n+]3ccccc3)CS[C@H]12)c1csc(N)n1)C(=O)O | 1.23 |
| CCC(=O)O[C@@H](O[P@](=O)(CCCCc1ccccc1)CC(=O)N1C[C@H](C2CCCCC2)C[C@H]1C(=O)O)C(C)C | 2.87 |
| O=C(O)c1cn(C2CC2)c2cc(N3CCNCC3)c(F)cc2c1=O | -1.56 |
| N[C@H](C(=O)O)[C@H](O)c1ccc(O)c(O)c1 | -1.97 |
| COCCCC/C(=N\OCCN)c1ccc(C(F)(F)F)cc1 | 4.47 |
| O=C1c2cccc3c2[C@H](CCC3)CN1[C@@H]1CN2CCC1CC2 | 1.18 |
| CC(C)(C)C(=O)OCOP(=O)(COCCn1cnc2c(N)ncnc21)OCOC(=O)C(C)(C)C | 11.8 |
| CCOC(=O)C1=C(C)NC(C)=C(C(=O)OCC)C1c1ccccc1/C=C/C(=O)OC(C)(C)C | 24.1 |
| Cc1ncc(C[n+]2csc(CCO)c2C)c(N)n1 | 1.92 |
| CN1c2cc(O)c(N=NC(N)=O)cc2CC1S(=O)(=O)O (stereo not given) | -0.659 |
